Test systems include NCI-H23 lung; NCI-H226 lung; NCI-H322M lung; HOP-62 NSCLC; NCI-H460 lung; HOP-92 NSCLC; NCI-H522 lung; A549/ATCC NSCLC; 786-0 renal; COLO 205 colon.
Holding throughout (assay): NCI-60 one-dose screen, 48 h (100 = growth as untreated, 0 = no growth, -100 = all killed)
Holding throughout (conditions): 10 µM unless noted

The panel holds about 83,000 compounds, 20% with a hit somewhere; the sample as a whole holds those more often.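 48-hour exposure, single concentration, 96-well plates; percent growth endpoint where 0 means no net growth. Active: below 10.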 A number with no mark means an inactive call. The source made the active and inactive calls.

On to `CS(=O)(=O)c1ccc(Nc2nc(N[C@H]3CCCC[C@H]3N)nc3cc[nH]c(=O)c23)cc1`, for which the growth in the test with NCI-H23 lung was -5.38% (active); with NCI-H226 lung it was -4.65% (active); in the test with NCI-H322M lung, 24.1%; with HOP-62 NSCLC it was 21.1%; in the test on NCI-H460 lung, 12.4%; in the test on HOP-92 NSCLC, -8.34% (active). The growth in the test with NCI-H522 lung is -37% (active); in the test with A549/ATCC NSCLC, 33.6%; with 786-0 renal, 22.5%; with COLO 205 colon it was -3.93% (active).

Turning to `CN(C)CC1=NC2SC=C(c3ccccc3)C2C(=O)N1CC#N` (stereo not given), the growth with NCI-H23 lung was 102%; in the test with NCI-H226 lung, 85.5%; with NCI-H322M lung, 89.2%; in the test on HOP-62 NSCLC, 102%; in the test with NCI-H460 lung, 115%; with HOP-92 NSCLC it was -14.6% (active). Besides, the growth is 84.5% in the test with NCI-H522 lung, 96.3% with A549/ATCC NSCLC, 96.2% with 786-0 renal and 130% in the test on COLO 205 colon.

As for `O=Cc1ccc(O)c2ncccc12`, the growth with NCI-H23 lung is 29.2%; in the test with NCI-H226 lung, 116%; with NCI-H322M lung, 97.1%; with HOP-62 NSCLC, 44.6%; in the test with NCI-H460 lung it was 30.1%; with HOP-92 NSCLC, 43.5%. In addition, the growth in the test on NCI-H522 lung is 51.8%; with A549/ATCC NSCLC, 100%; in the test with 786-0 renal, 89.3%; with COLO 205 colon, 17.8%.

For the compound `Cc1ccc(Cl)c(NS(=O)(=O)c2ccc(-c3cnc(C4CC4)o3)cc2)c1`, the growth was 36.2% with NCI-H23 lung; 33.8% with NCI-H226 lung; 44.4% in the test on NCI-H322M lung; 42.7% in the test on HOP-62 NSCLC; 14.3% in the test with NCI-H460 lung; 73.9% in the test with HOP-92 NSCLC. The growth with NCI-H522 lung is 3.84% (active); in the test with A549/ATCC NSCLC, 26.5%; with 786-0 renal, 27.8%; in the test with COLO 205 colon, -0.408% (active).

Take `Cc1cc(N2CCCC2)nc(NCc2cc(Nc3ccnc4cc(Cl)ccc34)ccc2F)n1`: the growth in the test with NCI-H23 lung is -27.8% (active); in the test on NCI-H226 lung it was 24.8%; in the test on NCI-H322M lung it was -27.6% (active); in the test on HOP-62 NSCLC it was -69.2% (active); with NCI-H460 lung, -71.5% (active); with HOP-92 NSCLC, -14% (active). Besides, the growth in the test on NCI-H522 lung is -50.3% (active); in the test with A549/ATCC NSCLC it was -13.1% (active); in the test on 786-0 renal it was -92.7% (active); in the test with COLO 205 colon, -82.2% (active).

As for `Nc1n[nH]c2cc(F)c([C@@H]3Nc4c(F)cc5[nH]ncc5c4[C@H]4C5CCC(C5)[C@@H]34)cc12` (stereo not given in full), the growth in the test with NCI-H23 lung is 25.5%; in the test on NCI-H226 lung, 46.3%; in the test on NCI-H322M lung it was 57%; in the test with HOP-62 NSCLC it was 27.9%; in the test on NCI-H460 lung it was 2.33% (active); in the test with HOP-92 NSCLC, 33.8%. Moreover, the growth in the test on NCI-H522 lung was 14.9%; in the test with A549/ATCC NSCLC it was 19.4%; in the test on 786-0 renal, 29.2%; in the test with COLO 205 colon, -8.08% (active).

For the compound `NC(N)=NN=C(c1ccccc1)c1ccccc1`, the growth in the test on NCI-H23 lung is 17.8%; in the test on NCI-H226 lung, 51.4%; with NCI-H322M lung it was 45.5%; in the test with HOP-62 NSCLC, 28.6%; in the test with NCI-H460 lung, 14.4%; in the test with HOP-92 NSCLC, 60.7%. The growth is 28.2% in the test with NCI-H522 lung, 50.8% in the test with A549/ATCC NSCLC, 26.2% with 786-0 renal and -0.806% (active) in the test with COLO 205 colon.

Take `CC/C=C\C/C=C\C[C@H](O)C/C=C1/C(=O)C=C[C@@H]1C/C=C\CCCC(=O)O`: the growth in the test on NCI-H23 lung was 61.8%; with NCI-H226 lung it was 59.6%; in the test with NCI-H322M lung, 53.4%; in the test on HOP-62 NSCLC it was 62.8%; with NCI-H460 lung, 31.8%; in the test with HOP-92 NSCLC, 87.3%. Also, the growth in the test on NCI-H522 lung was -22.8% (active); with A549/ATCC NSCLC, 57.3%; in the test on 786-0 renal, -38.7% (active); with COLO 205 colon, 27%.

For `C(=N\Nc1ncc(-c2cc3cc4c(cc3o2)OCO4)s1)/c1ccco1`, the growth is 20.9% with NCI-H23 lung; 58.4% with NCI-H226 lung; 77.3% in the test with NCI-H322M lung; 62.1% in the test with HOP-62 NSCLC; 13.3% with NCI-H460 lung; 63.2% in the test with HOP-92 NSCLC. The growth was 8.73% (active) with NCI-H522 lung, -10.1% (active) with A549/ATCC NSCLC, 1.77% (active) with 786-0 renal and 6.46% (active) with COLO 205 colon.

Consider `N=C1C(c2nc(-c3ccc(Br)cc3)cs2)=C(O)CN1CC1CCCO1` (stereo not given), for which the growth in the test on NCI-H23 lung is 88.8%; in the test with NCI-H226 lung, 103%; in the test with NCI-H322M lung it was 103%; in the test with HOP-62 NSCLC, 18.5%; in the test with NCI-H460 lung, 60.2%; in the test with HOP-92 NSCLC, 69.6%. In addition, the growth is 99.6% with NCI-H522 lung, 75.2% with A549/ATCC NSCLC, 61.7% with 786-0 renal and 90.8% in the test on COLO 205 colon.

On to `C=C1C(=O)O[C@H]2[C@H]1CC/C(COC(=O)C(=O)c1c[nH]c3ccc(OC)cc13)=C\CC[C@@]1(C)O[C@@H]21`, for which the growth in the test on NCI-H23 lung was -28.1% (active); in the test on NCI-H226 lung it was -68.3% (active); in the test with NCI-H322M lung, -70.5% (active); with HOP-62 NSCLC, -71.3% (active); with NCI-H460 lung it was -53.9% (active); with HOP-92 NSCLC, -77.2% (active). Besides, the growth is -61.3% (active) with NCI-H522 lung, -62.7% (active) in the test on A549/ATCC NSCLC, -91% (active) with 786-0 renal and -68.6% (active) in the test with COLO 205 colon.

Turning to `O=[N+]([O-])c1ccc(OCCO)cc1`, the growth was 99.6% with NCI-H23 lung; 99.7% in the test on NCI-H226 lung; 104% in the test with NCI-H322M lung; 101% in the test with HOP-62 NSCLC; 108% in the test with NCI-H460 lung; 81.2% with HOP-92 NSCLC. Moreover, the growth with NCI-H522 lung is 102%; with A549/ATCC NSCLC, 105%; in the test on 786-0 renal, 109%; with COLO 205 colon, 107%.

In the case of `N#CC1=C(c2ccc(Br)cc2)NC(SCC(=O)c2ccc(Br)cc2)NC1=O` (stereo not given), the growth is 105% in the test on NCI-H23 lung; 97% with NCI-H226 lung; 104% in the test with NCI-H322M lung; 98.6% in the test on HOP-62 NSCLC; 107% with NCI-H460 lung; 102% with HOP-92 NSCLC. The growth in the test on NCI-H522 lung is 99.5%; in the test on A549/ATCC NSCLC it was 93.8%; with 786-0 renal, 92.6%; in the test with COLO 205 colon, 116%.

Source of the values: PubChem BioAssay (NCI).
